Source: PubChem BioAssay
KB-V1 MDR tox: qHTS assay for MDR1-selective chemotherapeutics: Primary screen using the drug-selected MDR subline cells KB-V1; Potency, µM (titrated, usually from 46.1 µM), usual class: cytotoxic; KB-V1 MDR cells viability, CellTiter-Glo, 72 h; 3.4% of 400,000 active; also: nearly all actives have a fitted effect of over 60% in size
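KB-V1 cells (P-gp-expressing MDR subline of KB-3-1) in phenol-red-free DMEM with 10% FBS were exposed to library compounds over a concentration series for 72 h at 37 degrees C. Viability read by CellTiter-Glo luminescence; concentration-effect curves fitted after normalization.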
KB-3-1 cytotox: qHTS assay for MDR1-selective chemotherapeutics: Primary screen using the parental adenocarcinoma cell KB-3-1. KB-3-1 viability, CellTiter-Glo ATP luminescence, 72 h. Potency, µM (doses to about 46.1 µM), hits mostly cytotoxic. 1.4% of 400,000 active. AID 1347075, 2019; also: nearly all actives have a fitted effect of over 60% in size
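Screening of KB-3-1 cells (DMEM, 10% FBS, phenol-red free) ran from lowest to highest compound concentration; after 72 h at 37 °C viability was read luminescently and curves fitted.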
HT1080-NT tox: qHTS for induction of synthetic lethality in tumor cells producing 2HG: qHTS for the HT-1080-NT fibrosarcoma cell line | HT-1080-NT fibrosarcoma viability, CellTiter-Glo ATP luminescence, 48 h | Potency, µM (titrated, usually from 46.1 µM), inactives show at the top dose activity, negative = less viability, hits mostly cytotoxic | 1.6% of 360,000 active | AID 686970, 2013;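 also: NT is the 2HG producing partner of a matched IDH1 knockdown line; 0% = DMSO-treated cells and -100% = media-only wells without cells; nearly all actives have a fitted effect of over 55% in size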
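Viability of the 2HG-overproducing fibrosarcoma line after 48 hours of compound exposure at 37 degrees C was determined by luminescence with CellTiter-Glo, and concentration-effect curves were then fitted and categorized.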
HT1080 IDH1KD tx: qHTS for induction of synthetic lethality in tumor cells producing 2HG: qHTS for the HT-1080-IDH1KD cell line; HT-1080 IDH1 knockdown viability, ATP luminescence, 48 h; Potency, µM (doses to about 46.1 µM), for the others: at the highest dose activity, negative = toxicity, hits mostly cytotoxic; 2% of 360,000 active; AID 686971, 2013;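 also: 0% = DMSO wells and -100% = cell-free medium wells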
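In this qHTS, HT-1080 cells depleted of IDH1 are exposed for 48 h at 37 °C to compound titrations. Toxicity is scored from CellTiter-Glo luminescence, with DMSO as full viability and medium alone as none.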
DT40 TDP1 CPT: qHTS for Inhibitors of human tyrosyl-DNA phosphodiesterase 1 (TDP1): qHTS in cells in presence of CPT; Potency, µM (top dose mostly 46.2 µM), without a hit: top-dose activity change, negative = growth inhibition, usual class: inhibitors; 12% of 420,000 active; chicken DT40 Tdp1-/-;hTDP1 cells + 20 nM CPT, ATP luminescence, 48 h; AID 686979, 2013; also: nearly all actives have a fitted effect of over 55% in size
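Cell growth measured by CellTiter-Glo luminescence after a minimum 48 h, 37 C compound exposure with 20 nM CPT in Tdp1-knockout DT40 cells stably expressing hTDP1, seeded 400/well; qHTS titration format.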
TDP1 cell noCPT: qHTS for Inhibitors of human tyrosyl-DNA phosphodiesterase 1 (TDP1): qHTS in cells in absence of CPT; DT40 Tdp1-/- hTDP1 cells, no CPT, ATP luminescence, 48 h; Potency, µM (series often up to 46.2 µM), for the others: at the highest dose activity change, negative = growth inhibition, usual class: inhibitors; 15% of 420,000 active; also: nearly all actives have a fitted effect of over 55% in size
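Chicken DT40 Tdp1-/- cells stably complemented with human TDP1 were seeded at 400 cells/well with DMSO in place of 20 nM camptothecin. After compound pinning, cells grew at least 48 hr at 37 °C; viability read by CellTiter-Glo luminescence.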
An asterisk follows results filed as active; i = inactive; u = inconclusive; x = not tested or not shown; [ ] = another dose, or the depositor's remark. Sampled rows, rich in hits. Any-hit rate of the full collection: about 19%. Calls follow the shape of the dose curve; as a rule, active = well fitted curve in the direction sought with a large enough effect; inconclusive = small, poorly fitted or top-dose-only effect, or another doubt; inactive = no such curve, though single readings can be large; an effect the other way counts as inactive or inconclusive. Unless noted, % is scaled to controls: 0 for no effect and ±100 for the full control effect; potency is read from the fitted curve at half-maximal effect.

SMILES	KB-V1 MDR tox	KB-3-1 cytotox	HT1080-NT tox	HT1080 IDH1KD tx	DT40 TDP1 CPT	TDP1 cell noCPT
Cc1ccc(NC(=S)NNC(=O)c2ccccc2O)c(C)c1	i	u	0%	-16%	23µM*	13µM*
Cc1cccc(NS(=O)(=O)c2cccc(C(=O)NCC(c3ccco3)N3CCCCC3)c2)c1 (stereo unspecified)	u	i	-6%	0%	21µM*	23µM*
COc1ccc(NC(=O)C2=CC(c3ccc4c(c3)OCO4)=NS(=O)(=O)N2C)cc1OC	i	i	x	x	u	u
CCc1nc2c(OCc3ccc(OC)cc3)cccn2c1N(C)C(=O)c1ccncc1	u	i	3%	7%	-5%	-22%
CC(C)c1cnc2c(c1SCC(=O)Nc1cccc(F)c1)c(=O)n(C)c(=O)n2C	x	x	x	x	u	15µM*
CCc1nc2ccccc2n2c(-c3ccc(C)cc3)c3c(=O)n(C)c(=O)n(C)c3c12	i	i	x	x	u	u
Cc1ccc(CNC(=O)C2CCN(S(=O)(=O)c3c(C)noc3/C=C/c3cccs3)CC2)cc1	x	x	x	x	21µM*	u
O=C(Cc1ccc(S(=O)(=O)N2CCOCC2)s1)Nc1ccccc1N1CCOCC1	u	i	2%	4%	u	12µM*
Cc1nc(NC(=O)c2ccccc2)sc1-c1cc(C(=O)NCCO)nn1Cc1ccccc1	i	i	-4%	5%	22%	-16%
Cc1ccc(C(=O)N/C(=C\c2ccc(-c3cccc([N+](=O)[O-])c3)o2)C(=O)NC(C)(C)C)cc1	i	i	-1%	-9%	15µM*	16µM*
Cc1nn(-c2ccccc2)c(Cl)c1/C=N/NC(=O)OC(C)(C)C	13µM*	i	-2%	-17%	u	16µM*
Cc1cccc(NC(=O)c2onc3c2CCCC3)n1	13µM*	u	-28%	u	9.2µM*	u
O=C1/C(=C/c2cccnc2)CCc2c1[nH]c1ccccc21	13µM*	i	15µM*	13µM*	18µM*	u
Cc1cccc(NC(=O)COc2cccc3c2CCNC3=O)c1	i	i	-6%	-1%	u	3%
O=C(NNC(=S)Nc1ccccc1)c1cccc(Br)c1	i	i	12%	6%	-12%	-25%
C[C@@H]1CCCCO[C@H](CN(C)C(=O)Cc2ccccc2)[C@H](C)CN([C@@H](C)CO)C(=O)c2cc(NC(=O)Nc3ccc(F)cc3)ccc2O1	i	i	-12%	-13%	23µM*	-23%
Oc1ccc(N=Cc2cc(Br)c(N3CCOCC3)o2)cc1	i	i	4%	6%	u	21µM*
COc1ccc(C2C=CC(=O)CC2)c(OC)c1 (stereo unspecified)	i	u	u	u	u	u
CCN(CC)C(=O)C(=O)Nc1ccc(OC)c(Cl)c1	i	i	6%	8%	10%	6%
Cc1nc2c(c(C)c1CCC(=O)NCc1ccccc1)c(=O)n(C)c(=O)n2C	i	i	x	x	1%	u
O=S(=O)(Nc1cccc(-c2cn3c(n2)SCC3)c1)c1ccccc1	u	i	11%	1%	-8%	u
CCNC(=O)[C@H]1O[C@H](n2cnc3c(N)nc(NCCc4ccc(CCC(=O)O)cc4)nc32)[C@@H](O)[C@@H]1O	x	x	x	x	0%	u
CC(NCC(O)c1ccc([N+](=O)[O-])cc1)C12CC3CC(CC(C3)C1)C2 (stereo unspecified)	i	i	18µM*	23µM*	u	u
NC(=O)C1CCN(c2oc(-c3ccccc3F)nc2S(=O)(=O)c2ccc(Cl)cc2)CC1	u	i	9%	0%[9.24 µM]	-24%	u
COc1ccc(-c2ccc(C(=O)NCc3ccc(F)c(F)c3)c3occc23)c(C)c1	i	i	u	u	u	u
SMILES	KB-V1 MDR tox	KB-3-1 cytotox	HT1080-NT tox	HT1080 IDH1KD tx	DT40 TDP1 CPT	TDP1 cell noCPT
CC(=O)c1ccc(N2CCN(C(=O)CCCn3c(=O)[nH]c4ccc(Br)cc4c3=O)CC2)cc1	i	i	-10%	-15%	15µM*	13µM*
COC(=O)C1CCN(S(=O)(=O)c2cc3c4c(c2)C(C)C(=O)N4CCC3)CC1 (stereo unspecified)	i	i	x	x	-12%	-16%
COCCCNC(=O)c1c(N)n(/N=C/c2ccccn2)c2nc3ccccc3nc12	5.2µM*	i	1%	15%	10µM*	10µM*
Cn1c(=O)c2c(nc(CN3CCN(c4ccccc4F)CC3)n2Cc2ccccc2F)n(C)c1=O	i	i	x	x	6.5µM*	5.2µM*
Cc1c(C)c2ccc(OCC(=O)Nc3cccnc3)c(C)c2oc1=O	i	i	3%	13%	u	18µM*
CNC(=O)c1ccc(NC(=O)/C=C/c2cccc(F)c2)cc1	i	i	-7%	u	8%	7%
COc1cccc(N2CC(NC(=O)c3cc(Cl)ccc3OC)CC2=O)c1 (stereo unspecified)	x	x	x	x	u	16µM*
Cc1ccc(N(CC(O)COCc2ccco2)S(=O)(=O)c2ccc(C)cc2)cc1 (stereo unspecified)	21µM*	i	-3%	u	u	u
CCCNc1c(NC(=O)C2CCC(C)CC2)c(=O)oc2ccccc12 (stereo unspecified)	i	i	21%	-1%	u	u
CC(C)[C@H](NC(=O)OCc1ccccc1)C(=O)OCC(=O)Nc1ccc(N2CCOCC2)cc1	i	i	7%	8%	u	u
COc1ccc(NC(=O)NCCn2nnc3cc(S(=O)(=O)N(C)C)ccc32)cc1	i	i	x	x	10%	22%
CCC(Oc1ccccc1)C(=O)OCC(=O)N(CC)c1c(N)n(Cc2ccccc2)c(=O)[nH]c1=O (stereo unspecified)	i	i	-3%	3%	6%	6%
CCN(CC)S(=O)(=O)c1cccc(-c2nnc(SC(C)C#N)n2Cc2ccccc2)c1 (stereo unspecified)	u	i	-15%	-9%[9.24 µM]	15µM*	18µM*
COc1ccc(NS(=O)(=O)c2cn(C)nc2C)cc1	u	i	15%	13%	-1%	-1%
O=C(Nc1cc(C(=O)N2CCN(c3ccccc3)CC2)ccc1Cl)c1cccs1	8.2µM*	i	-3%	-8%	u	u
COc1ccc(CN(C)C(=O)C2CCN(C(=O)Nc3ccccc3)CC2)cc1	i	i	-3%	5%	-5%	-4%
S=C(Nc1ccccc1)Nc1ccc(Cl)cc1Cl	i	i	6%	-3%	18µM*	u
CCOC(=O)c1c(C)c(C)n2c1NC(=O)C2	i	i	24%	-1%	u	-10%
